Bioassay records from PubChem BioAssay.
Luciferase inh: blocks purified firefly luciferase enzyme activity; P08659; purified P. pyralis luciferase, luminescence, biochemical; Potency, µM (series often up to 115 µM), actives largely listed as inhibitors; actives 2.5% (n = 76,000); active means well fitted curve in the direction sought with a large enough effect; inconclusive means small, poorly fitted or top-dose-only effect, or another doubt; inactive means no such curve, though single readings can be large; an effect the other way counts as inactive or inconclusive; further: on the % scale 0 is the no-effect control and ±100 the full control effect; nearly all actives have a fitted effect of over 65% in size
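Purified 10nM P. pyralis luciferase with 10uM D-luciferin and 10uM ATP in 50mM Tris acetate pH 7.5, 10mM Mg acetate, 0.01% Tween-20, 0.05% BSA. qHTS titration; luminescence read by CCD imager.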
HEK293 tox: HEK 293 cell cytotoxicity; HEK 293 viability, ATP luminescence (CellTiter-Glo), 48-72 h; Potency, µM (top dose mostly 115 µM), inactives show top-dose activity change, negative = cytotoxicity, hits mostly inhibitors; actives 6.6% (n = 94,000); AID 1345083; active means well fitted curve in the direction sought with a large enough effect; inconclusive means small, poorly fitted or top-dose-only effect, or another doubt; inactive means no such curve, though single readings can be large; an effect the other way counts as inactive or inconclusive; further: on the % scale 0 is the no-effect control and ±100 the full control effect; nearly all actives have a fitted effect of over 60% in size
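Cells seeded first (HEK 293, 250 cells/well), then compound added by pintool. Incubation ran 48 or 72 hr at 37 degree Celsius. CellTiter-Glo was added and luminescence imaged after 10 min at room temperature.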
3T3 cytotox: cytotoxic compounds in NIH 3T3 cells; actives 4.3% (n = 94,000); AID 1345082; NIH 3T3 viability, CellTiter-Glo ATP luminescence, 48-72 h; Potency, µM (titrated, usually from 96.7 µM), for the others: at the top dose activity change, negative = cytotoxicity, most hits filed as inhibitors; active means well fitted curve in the direction sought with a large enough effect; inconclusive means small, poorly fitted or top-dose-only effect, or another doubt; inactive means no such curve, though single readings can be large; an effect the other way counts as inactive or inconclusive; further: on the % scale 0 is the no-effect control and ±100 the full control effect; nearly all actives have a fitted effect of over 55% in size
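Cells were seeded at 400 per well, treated with pin-transferred compound, and kept 48 or 72 hr at 37 °C before CellTiter-Glo addition and luminescence imaging of cellular ATP.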
hNpr1 antagonist: human Npr1 receptor antagonism. Potency, µM (titrated, usually from 46.3 µM), inactives show at the highest dose activity change, negative = inhibition, usual class: inhibitors. actives 1.6% (n = 76,000). P16066. HEK293 hNpr1 GloSensor cGMP, ANP-stimulated luminescence. AID 1347048; further: on the % scale 0 is the no-effect control and ±100 the full control effect; nearly all actives have a fitted effect of over 60% in size
Target sequence (P16066 whole entry, looked up): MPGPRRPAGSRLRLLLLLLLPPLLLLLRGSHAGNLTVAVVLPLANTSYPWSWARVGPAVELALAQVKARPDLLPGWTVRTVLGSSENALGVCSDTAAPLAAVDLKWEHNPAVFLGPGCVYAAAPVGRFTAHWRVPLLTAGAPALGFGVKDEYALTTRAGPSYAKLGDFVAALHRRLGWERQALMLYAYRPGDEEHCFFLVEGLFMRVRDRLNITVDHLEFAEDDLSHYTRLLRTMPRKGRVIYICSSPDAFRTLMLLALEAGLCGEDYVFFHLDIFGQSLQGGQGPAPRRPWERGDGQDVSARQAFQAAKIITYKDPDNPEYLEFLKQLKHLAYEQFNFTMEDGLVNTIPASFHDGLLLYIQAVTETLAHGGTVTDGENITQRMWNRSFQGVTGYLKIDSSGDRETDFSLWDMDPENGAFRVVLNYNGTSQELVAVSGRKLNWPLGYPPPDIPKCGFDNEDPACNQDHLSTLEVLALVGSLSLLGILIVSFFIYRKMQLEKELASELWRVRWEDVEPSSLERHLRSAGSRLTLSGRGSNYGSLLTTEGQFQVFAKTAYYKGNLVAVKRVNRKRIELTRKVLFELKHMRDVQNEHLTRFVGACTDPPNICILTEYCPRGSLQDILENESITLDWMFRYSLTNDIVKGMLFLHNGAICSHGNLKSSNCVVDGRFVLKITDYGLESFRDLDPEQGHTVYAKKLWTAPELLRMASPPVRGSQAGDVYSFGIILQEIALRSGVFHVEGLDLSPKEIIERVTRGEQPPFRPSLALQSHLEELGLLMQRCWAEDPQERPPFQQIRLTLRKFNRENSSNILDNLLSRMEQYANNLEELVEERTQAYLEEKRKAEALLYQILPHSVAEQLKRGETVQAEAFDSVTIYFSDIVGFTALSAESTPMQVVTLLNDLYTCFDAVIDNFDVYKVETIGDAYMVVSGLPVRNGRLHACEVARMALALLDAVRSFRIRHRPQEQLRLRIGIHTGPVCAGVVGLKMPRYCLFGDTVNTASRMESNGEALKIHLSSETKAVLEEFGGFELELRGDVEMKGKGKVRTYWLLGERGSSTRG
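Compound pre-incubated 30 min at room temperature on GloSensor-loaded HEK293 cells stably carrying hNpr1 and the pGS-40F cGMP biosensor. Stimulation uses hNppA at 0.1 nM final; luminescence is taken at baseline and 20 min post-agonist.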
NPR1 antag cnf: hNpr1 antagonism, confirmation assay | actives 76% (n = 1,400) | AID 1347044 | shares compounds with hNpr1 antagonist | HEK293 hNpr1 cGMP GloSensor luminescence, ANP-stimulated | Potency, µM (series often up to 57.6 µM), without a hit: at the highest dose activity change, negative = inhibition, hits mostly inhibitors; further: nearly all actives have a fitted effect of over 70% in size
NPR2 antag: selectivity test of Npr1 antagonists against human Npr2; shares compounds with hNpr1 antagonist; HEK293 hNpr2 GloSensor cGMP luminescence, CNP-stimulated; Potency, µM (titrated, usually from 57.6 µM), inactives show at the top dose activity change, negative = inhibition, usual class: inhibitors; actives 67% (n = 1,400); further: nearly all actives have a fitted effect of over 70% in size
FLuc counter: inhibits firefly luciferase, false Npr1 antagonist flag; shares compounds with hNpr1 antagonist; Potency, µM (doses to about 57.6 µM), inactives show top-dose activity change, negative = inhibition, most hits filed as inhibitors; actives 0.7% (n = 1,400); purified FLuc enzyme, luminescence, Km substrate; active means well fitted curve in the direction sought with a large enough effect; inconclusive means small, poorly fitted or top-dose-only effect, or another doubt; inactive means no such curve, though single readings can be large; an effect the other way counts as inactive or inconclusive; further: 0% is about no effect
GloSensor cGMP: control cell line activity, Npr1 antagonist counter-screen. actives 69% (n = 1,400). shares compounds with hNpr1 antagonist. AID 1347051. HEK293 GloSensor cGMP, SNP-stimulated, luminescence. Potency, µM (titrated, usually from 57.6 µM), inactives show at the top dose activity change, negative = inhibition, actives largely listed as inhibitors; further: on the % scale 0 is the no-effect control and ±100 the full control effect; nearly all actives have a fitted effect of over 70% in size
The depositor's hits bear a star; i = inactive; ? = inconclusive; · = not tested or not shown; [ ] = another dose, or the depositor's remark. Most compounds without a hit are left out; they make up all but 11% or so of the library. Unless noted, the call rests on the fitted dose curve. Potency means the concentration at half of the fitted maximal effect.

SMILES | Luciferase inh | HEK293 tox | 3T3 cytotox | hNpr1 antagonist | NPR1 antag cnf | NPR2 antag | FLuc counter | GloSensor cGMP
O=C(c1cccc(Br)c1)N1CCN(c2cc(-c3cccs3)[nH]n2)CC1 | i | ? | ? | -29.7% | ? | ? | -2.2% | -10.7%
CCOc1ccccc1C(=O)N1CCc2[nH]nc(-c3ccc(F)c(F)c3)c2C1 | i | ? | ? | ? | ? | ? | 2.2% | ?
COc1cccc(C(=O)N2CCC(c3n[nH]c(=O)n3Cc3ccc(F)cc3)CC2)c1 | i | -6.8% | ? | 1.9% | · | · | · | ·
O=C(N[C@H]1CO[C@H]2[C@@H]1OC[C@@H]2Nc1nccc(-c2ccc(-c3ccccc3)cc2)n1)C1CC1 | i | ? | -9.1% | ? | · | · | · | ·
O=C(Nc1ccc(Oc2ccccc2)cc1)O[C@@H]1CO[C@H]2[C@@H]1OC[C@@H]2NC(=S)Nc1ccccc1 | i | ? | ? | 11.2µM* | 9.68µM* | 12.2µM* | -7.7% | 6.85µM*
Cc1nn2c(c1-c1ccccc1OCc1ccccc1)N(CC1CC1)CCC2 | i | ? | ? | 7.08µM* | 6.27µM* | 31.4µM* | -3.7%[86.2 µM] | 5.59µM*
O=C1CCC2(CCN1Cc1ccccc1)CCN(S(=O)(=O)c1cccs1)CC2 | i | ? | ? | ? | ? | -28.5% | -0.1% | ?
COc1ccc(-n2nc(C)c([C@H]3C=C[C@@H](OC(=O)N[C@H](C)c4ccccc4)C3)c2C)cc1 | i | 14.1µM* | ? | 11.2µM* | 9.94µM* | 12.5µM* | -14.5%[86.2 µM] | 8.86µM*
Cc1nn(C)c(C)c1CCC(=O)N1CCC(Cc2noc(-c3ccc(F)cc3)n2)C1 (stereo not drawn) | i | ? | ? | 15.8µM* | 27.3µM* | ? | 1.8% | 34.3µM*
COc1ccc(C(=O)N2CCN(c3cc(-c4ccc(Cl)cc4)[nH]n3)CC2)cc1OC | i | 35.5µM* | ? | 6.31µM* | 15.3µM* | 19.3µM* | -10.4% | 13.7µM*
COc1ccc(NC(=O)Cn2c(N(C)Cc3ccccc3)nc(C)cc2=O)cc1OC | i | ? | ? | 4.47µM* | 6.85µM* | 10.9µM* | 2.4% | 7.69µM*
CN1C[C@@H](NC(=O)Nc2cccc(C#N)c2)C[C@H]1c1nc(-c2ccc(Cl)cc2)no1 | i | ? | 39.8µM* | 25.1µM* | 15.7µM* | 25µM* | 2.6%[86.2 µM] | 17.7µM*
O=C(O)C1CN(C(=O)c2csc(-c3cccs3)n2)CCO1 (stereo not drawn) | i | i | 4.8% | 3.1% | · | · | · | ·
COCc1nc(-c2ccc(OC3CCN(C(=O)c4nn(C)c5ccccc45)C3)cc2)no1 (stereo not drawn) | i | ? | ? | 11.2µM* | 19.3µM* | 19.3µM* | 0.4% | 19.3µM*
CNC(=O)[C@@H](Cc1ccccc1)N1CCC[C@H]1C(=O)NCCN(C)C | i | i | 4.5%[138 µM] | 6.1%[70.6 µM] | · | · | · | ·
CCOc1cc2c(cn1)NCCN(Cc1ccc3[nH]ccc3c1)C2 | i | ? | -23.1%[138 µM] | 2.6%[70.6 µM] | · | · | · | ·
Cc1cccc(-c2cnc3[nH]cc(CC(=O)N4CCOCC4)c3c2)c1 | i | ? | ? | 12.6µM* | 12.5µM* | 25µM* | -20.7%[86.2 µM] | 9.94µM*
O=C(NCC1CC1)c1nc2c(o1)CCN(Cc1ccc(F)cc1F)CC2 | i | ? | ? | 25.1µM* | 22.2µM* | 22.2µM* | -0.6%[86.2 µM] | 19.8µM*
O=C(N1CCCN(c2cc(-c3ccc(Cl)cc3)[nH]n2)CC1)C1(c2ccccc2)CC1 | i | 39.8µM* | 35.5µM* | ? | 19.3µM* | 19.3µM* | 4.1% | 17.2µM*
COc1ccc(-c2noc(-c3nc(-c4ccc(OC)c(OC)c4)no3)n2)cc1OC | i | -0.8% | i | 1.1% | · | · | · | ·
COCCN1CC(CO)C2(CCN(C(=O)c3ccc4ncccc4c3)CC2)C1 (stereo not drawn) | i | ? | -8.0% | -1.3% | · | · | · | ·
COc1ccc(C)cc1C(=O)N1CCc2onc(-c3ccccc3F)c2C1 | i | 28.2µM* | -29.4% | 14.1µM* | 24.3µM* | 21.7µM* | -0.9% | 21.7µM*
COCCCn1c(=O)c(C(=O)N2CCN(C(=O)c3cccc(Cl)c3)CC2)nc2cccnc21 | · | 3.8% | -8.7% | · | · | · | · | ·
COCc1nc(-c2ccc(OC3CCN(Cc4ccc(C(F)(F)F)cc4)C3)cc2)no1 (stereo not drawn) | i | ? | ? | 7.94µM* | 8.62µM* | 10.9µM* | 2.5% | 7.69µM*
O=C1N(c2ccccc2)c2ccccc2C12CCN(Cc1cncs1)C2 (stereo not drawn) | · | ? | -16.7% | · | · | · | · | ·
SMILES | Luciferase inh | HEK293 tox | 3T3 cytotox | hNpr1 antagonist | NPR1 antag cnf | NPR2 antag | FLuc counter | GloSensor cGMP
Cc1cc(=O)n(CC(=O)Nc2ccc(Br)cc2F)c(N(C)Cc2ccccc2)n1 | i | ? | ? | ? | 21.7µM* | 19.3µM* | 0.2% | 19.3µM*
COc1ccc(-c2nccn3cc(C(=O)NCc4cccnc4)nc23)cc1 | i | -28.9% | ? | 11.2µM* | 24.3µM* | 19.3µM* | 1.3% | 3.7%
CCCCOc1ccc(C(=O)N2CCC(Cc3nc(-c4cnccn4)no3)CC2)cc1 | i | ? | ? | ? | ? | ? | 3.5% | ?
O=C(c1cccc(F)c1)N1CC(Oc2cccc(-c3nc(-c4ccccc4)no3)c2)C1 | ? | ? | ? | 4.5% | · | · | · | ·
COc1ccc(-c2noc(CC3CCN(C(=O)c4ccccc4C)CC3)n2)cc1 | i | ? | ? | 10µM* | 15.3µM* | 17.2µM* | 3.1% | 12.2µM*
CN1CCN(c2cc(=O)c3ccnc(-c4ccc(CO)cc4)c3o2)CC1 | i | i | ? | 5.1%[70.6 µM] | · | · | · | ·
CCCc1cc(CN(C)c2nc(CCN)nc3sc(C)c(C)c23)[nH]n1 | i | 35.5µM* | ? | -24.4% | -25.4% | ? | 5.6% | 2.4%
CC(C)N1CC(C(=O)NCCc2ccccc2F)NC1=O (stereo not drawn) | · | 0.0%[172 µM] | -22.7%[138 µM] | · | · | · | · | ·
CN(C)c1ccc(CN2CCNc3cc(-c4ccccc4)ncc3C2)cc1 | i | ? | ? | -3.1%[70.6 µM] | · | · | · | ·
